Source: PubChem BioAssay
GLP-1R inv ag – qHTS of GLP-1 Receptor Inverse Agonists (Inhibition Mode); Potency, µM (titrated, usually from 38.3 µM), for inactives: at the top dose activity change, negative = inhibition, most hits filed as inhibitors; 1.6% of 410,000 active; Glucagon-like peptide 1 receptor (Homo sapiens), P43220; HEK293 GLP-1R CRE-luciferase, luminescence, 24 h; GLP-1R form is constitutively active; note: potency is the fitted concentration of half-maximal effect; % is set by controls: 0 for no effect and ±100 for the full control effect; nearly all actives have a fitted effect of over 55% in size
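HEK293 cells stably co-expressing a cAMP-responsive luciferase reporter and constitutively active GLP-1R were seeded, incubated 12 h, then exposed to compounds for 24 h at 37 C. Luminescence was read 12 min after detection reagent; inverse agonists lower signal.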
TRHR enhancer – qHTS for Small Molecule Agonists and Allosteric Enhancers of Human TRH Receptor: Primary Screen for Enhancers | Thyrotropin-releasing hormone receptor (Homo sapiens), P34981 | TRHR cells, fluo-8 calcium fluorescence, EC20 TRH enhancement | enhancement, % at 2 µM | 0.66% of 360,000 active | AID 493056, 2011; in the data active = enhancement above about 30%; note: 0% is about no effect
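TRHR-expressing cells loaded with fluo-8 calcium dye were read kinetically (ex 480/em 530) during compound addition, then stimulated with an EC20 of TRH (10 nM final). Enhancement of the Gq-mediated intracellular calcium response was scored.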
GLP-1R agonist – qHTS of GLP-1 Receptor Agonists; Potency, µM (series often up to 45.6 µM), for inactives: top-dose activation, hits mostly activators; HEK293 GLP-1R CRE-luciferase, luminescence, 4-6 h; cells express a hypersensitive GLP-1R form; 0.007% of 380,000 active; Glucagon-like peptide 1 receptor (Homo sapiens), P43220; AID 624172, 2012; note: potency is the fitted concentration of half-maximal effect; % of control where 0% means no effect
PTHR1 ag – qHTS for PTHR1 Agonists: Primary Screen; HEK293 GP2 PTHR1 cells, GloSensor cAMP luminescence, 1 h; Parathyroid hormone/parathyroid hormone-related peptide receptor (Homo sapiens), Q03431; 0.075% of 410,000 active; Potency, µM (titrated, usually from 115 µM), for inactives: at the top dose activation, usual class: activators; AID 743266, 2014; note: potency is the fitted concentration of half-maximal effect; nearly all actives have a fitted effect of over 55% in size
Target sequence (Q03431 whole entry, looked up): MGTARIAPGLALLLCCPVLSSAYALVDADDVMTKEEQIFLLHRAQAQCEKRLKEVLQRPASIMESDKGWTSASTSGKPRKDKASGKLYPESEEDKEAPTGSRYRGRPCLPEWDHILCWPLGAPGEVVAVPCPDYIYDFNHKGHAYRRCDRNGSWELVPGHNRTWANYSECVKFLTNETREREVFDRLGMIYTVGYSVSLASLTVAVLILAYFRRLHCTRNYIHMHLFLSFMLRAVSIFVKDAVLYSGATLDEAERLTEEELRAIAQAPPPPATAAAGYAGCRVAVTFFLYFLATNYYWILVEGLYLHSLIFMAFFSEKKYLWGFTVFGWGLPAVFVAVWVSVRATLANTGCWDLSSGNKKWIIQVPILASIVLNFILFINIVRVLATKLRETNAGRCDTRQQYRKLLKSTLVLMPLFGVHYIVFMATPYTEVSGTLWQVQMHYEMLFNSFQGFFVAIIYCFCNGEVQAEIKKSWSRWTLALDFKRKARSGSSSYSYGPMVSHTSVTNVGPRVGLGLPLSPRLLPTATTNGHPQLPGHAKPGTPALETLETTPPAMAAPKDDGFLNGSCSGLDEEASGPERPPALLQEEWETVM
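HEK-293-derived GP2 cells expressing PTHR1 and a GloSensor cAMP reporter, 3,000/well, plated overnight, given luciferin plus IBMX (each 0.5 mM as added) for 1 h at 37 °C, then compound for 1 h at 37 °C. Luminescence was read after 15 min at room temperature.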
GLP1R cytotox – qHTS of GLP-1 Receptor Inverse Agonists: Cytotox Screen; HEK293 cAMP-luciferase reporter cells, luminescence, 24 h; Potency, µM (doses to about 38.3 µM), without a hit: at the highest dose activity change, negative = inhibition, most hits filed as inhibitors; 0.13% of 410,000 active;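 note: loss of luciferase light is scored as toxicity; potency is the fitted concentration of half-maximal effect; % is set by controls: 0 for no effect and ±100 for the full control effect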
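Luminescence readout: signal drop marks cytotoxicity. Plated cells grew 12 h at 37 °C, 5% CO2, received 23 nL compound for 24 h, then got luciferase reagent, read after 12 min at RT.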
TRHR agonist – qHTS for Small Molecule Agonists and Allosteric Enhancers of Human TRH Receptor: Primary Screen for Agonists | activation, % at 2 µM | Thyrotropin-releasing hormone receptor (Homo sapiens), P34981 | TRHR cells, calcium flux fluo-8, FDSS agonist mode | 0.18% of 360,000 active; in the data active = activation above about 30%; note: 0% is about no effect
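TRHR-expressing cells loaded with fluo-8 calcium dye; 23 nL library compound pin-transferred, kinetic FDSS fluorescence (Ex 480/Em 530) recorded about 180 s for agonist-induced calcium release, before a 10 nM TRH EC20 addition for potentiator mode.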
The depositor's hits bear a star; i = inactive; ? = inconclusive; · = no result given; [ ] = remark or other dose. A selection: hits, their analogues and other compounds. The true share with any hit is near 2.4%. Unless noted, calls come from the whole dose curve; as a rule, active = well fitted curve in the direction sought with a large enough effect; inconclusive = small, poorly fitted or top-dose-only effect, or another doubt; inactive = no such curve, though single readings can be large; an effect the other way counts as inactive or inconclusive.

SMILES	GLP-1R inv ag	TRHR enhancer	GLP-1R agonist	PTHR1 ag	GLP1R cytotox	TRHR agonist
CC(C)(C)NC(=O)C(c1ccncc1)n1c(=O)c(-c2cc3ccccc3[nH]2)nc2ccccc21 (stereo unspecified)	-70.7%	·	·	-1.8%	i	·
Cc1[nH]c2ccc(OC(F)(F)F)cc2c1CCNCc1ccc(Cl)cc1	3.98µM*	-2.9	5.4%	-22.1%	?	3.2
O=C(CCl)Nc1cc(S(=O)(=O)N2CCCCCC2)ccc1Cl	?	10.3	-5.5%	-19.1%	11.2µM*	-0.6
COC(=O)C1=C(c2ccc(OCc3ccccc3)cc2)C[C@@H]2CC[C@H]1N2C(=O)NC1CCN(Cc2ccccc2)CC1	7.94µM*	-5.1	7.0%	-7.7%	?	0.0
Cc1ccc(NC(=O)CN(C)C(=O)Cn2ncc(Cl)c(Cl)c2=O)cc1	?	-5.0	-29.8%	-24.0%	?	0.3
Cc1ccc(C2=NCC(=O)N(CC(=O)N3CCCCC3)c3sc(C)c(C)c32)cc1	-9.7%	30.0*	0.2%	-8.5%	-13.3%	0.6
CC1CC(OP(O)(=S)c2ccc(N(C)C)cc2NC(=O)c2cccs2)CC(C)(C)C1 (stereo unspecified)	?	-0.2	10.7%	-23.1%	-15.4%	0.1
Cc1[nH]c2ccc(OC(F)(F)F)cc2c1CCNCc1cccc([N+](=O)[O-])c1	?	12.2	10.3%	-12.4%	?	4.7
COc1ccc(C2NCc3ccccc3-n3cccc32)cc1 (stereo unspecified)	?	-1.5	-3.0%	-22.6%	8.1%	0.6
COc1cccc(/C=N/Nc2ccc([N+](=O)[O-])cc2)c1O	1.78µM*	1.0	6.3%	-25.6%	?	9.0
COc1cc(C2c3cc4c(cc3C(OC3OC5COC(c6cccs6)OC5C(O)C3O)C3COC(=O)C23)OCO4)cc(OC)c1O (stereo unspecified)	?	2.1	-2.5%	-7.6%	?	0.5
CCCCCCCCCCCCCCCC[n+]1ccccc1	3.55µM*	·	-7.3%	-91.7%	?	·
Cc1c(Cl)c(=O)oc2cc(OP(=O)(OCCCl)OCCCl)ccc12	·	·	2.6%	·	·	·
O=C(CCl)Nc1cc(SCC(O)CO)cc([N+](=O)[O-])c1 (stereo unspecified)	?	-2.8	8.2%	-45.7%	3.98µM*	0.3
COC(=O)C1=C(c2ccc(OC(F)(F)F)cc2)C[C@@H]2CC[C@H]1N2C(=O)NCc1cccc2ccccc12	7.94µM*	7.1	0.9%	-8.8%	0.9%	0.6
CCN(CC)CCNC(=O)c1cc2c(-c3ccc(Cl)cc3)nn(C)c2s1	5.62µM*	6.2	-7.4%	-6.0%	?	1.5
COc1ccccc1NC(=O)CSc1n[nH]c(-c2ccccn2)n1	12.7%	1.0	0.9%	i	?	-0.4
CCC(=C(c1ccc(OC)cc1)c1ccc(OC)cc1)c1cn(CC(O)CN2CCN(C)CC2)c2ccccc12 (stereo unspecified)	10µM*	0.5	-22.5%	i	?	0.7
COc1ccc(CCNC(=O)c2c(N)n(CCN3CCOCC3)c3nc4ccccc4nc23)cc1OC	10µM*	7.1	0.4%	-9.9%	115.4%	0.8
O=c1[nH]c(=O)n(C2CCCCC2)c(O)c1/C=C/C=Nc1ccccc1	-4.9%	16.9	1.8%	-1.1%	3.1%	63.3*
Cc1ccc(NC(=O)c2cc(-c3ccccc3)n(CCCN3CCOCC3)c2C)cc1	?	-6.6	5.1%	i	-6.9%	0.7
O=C(NCc1ccc2c(c1)CCN2C(=O)c1ccccc1)Nc1cccc(C(F)(F)F)c1	3.98µM*	-4.8	·	-75.6%	-22.8%	0.3
C[C@]12CCC3C(CC[C@H]4C[C@H](O)CC[C@]34C)C1[C@@H](O)[C@@H](O)[C@@H]2O (stereo partly specified)	7.7%	·	17.2%	i	6.9%	·
C=C1N2CCC(CC2)C1(O)c1ccc(C)c(C)c1 (stereo unspecified)	-21.5%	0.0	-10.8%	-11.1%	16.3%	0.3
CCOC(=O)c1ccc(NC(=O)Nc2cc3c(cc2N2CCCCC2)n(CC)c(=O)n3CC)cc1	10µM*	1.5	-12.8%	i	-22.1%	1.3
SMILES	GLP-1R inv ag	TRHR enhancer	GLP-1R agonist	PTHR1 ag	GLP1R cytotox	TRHR agonist
COc1ccc(-c2coc3c(C(=O)Nc4cc(OC)c(OC)c(OC)c4)cccc23)c(C)c1	4.47µM*	·	-5.2%	-44.8%	-20.6%	·
COc1cc(NC(=O)c2cccc3c(-c4cccnc4)coc23)cc(OC)c1OC	?	·	-11.8%	-87.6%	?	·
CCN1C(=O)c2ccccc2Sc2ccc(C(=O)N3CCC4(CC3)OCCO4)cc21	11.3%	-0.9	7.4%	-35.0%	-7.3%	-0.5
COc1cccc(CNC(=O)c2cc3c(-c4ccccc4F)nn(C)c3s2)c1	?	-2.7	·	i	-2.7%	1.6
CC(=O)c1cccc(OCC(=O)N2CCN(CC(=O)Nc3cccc(F)c3)CC2)c1	12.9%	-4.1	-4.4%	i	5.5%	-0.1
C/C(=C/CCC(C)[C@H]1CC[C@@]2(C)C3=C(CC[C@]12C)[C@@]1(C)CCC(=O)C(C)(C)[C@@H]1CC3)C(=O)O (stereo partly specified)	2.5%	18.4	6.0%	-40.8%	10.3%	0.2
COc1ccc(NC(=O)c2c(C)nn(Cc3ccccc3Cl)c2Cl)cc1Cl	10.6%	-5.2	6.4%	-25.1%	7.8%	0.3
COc1cc([C@@H]2c3cc4c(cc3[C@@H](O[C@@H]3O[C@@H]5CO[C@@H](C)O[C@H]5[C@H](O)[C@H]3O)[C@H]3COC(=O)[C@H]23)OCO4)cc(OC)c1O	2.82µM*	·	3.9%	-8.2%	?	·
COc1ccc2c(c1)CCc1c(C(=O)Nc3c(C)nn(Cc4ccccc4C)c3C)noc1-2	10µM*	-11.0	·	-90.1%	-2.3%	1.3
CCCCc1ccc2[nH]cc(CCN)c2c1	10µM*	16.5	-0.7%	i	?	9.0
Cc1ccc(NC(=O)COc2ccc(-c3nn(C)c(=O)c4ccccc34)cc2)c(C)c1	11.4%	3.4	·	-28.7%	-11.6%	-0.7
c1ccc(CN2CCNCC2)cc1	·	·	-6.6%[219 µM]	·	·	·
Cc1ccccc1NC(=S)NC(NC(=O)CF)C(Cl)(Cl)Cl (stereo unspecified)	-18.9%	-5.5	5.2%	i	2.7%	-0.3
CCCCC(CC)COCCCN=Cc1c(O)[nH]c(=S)[nH]c1=O (stereo unspecified)	?	-5.8	-0.8%	i	1.2%	0.6
